FBPA Giardia inh = Giardia lamblia aldolase inhibition; purified Giardia FBPA; actives 0.71% (n = 290,000); Potency, µM (series often up to 59.6 µM), for inactives: at the highest dose activity, negative = inhibition, most hits filed as inhibitors; AID 2451; also: potency is read from the fitted curve at half-maximal effect; nearly all actives have a fitted effect of over 55% in size
Target sequence (A8B2U2 whole entry, looked up): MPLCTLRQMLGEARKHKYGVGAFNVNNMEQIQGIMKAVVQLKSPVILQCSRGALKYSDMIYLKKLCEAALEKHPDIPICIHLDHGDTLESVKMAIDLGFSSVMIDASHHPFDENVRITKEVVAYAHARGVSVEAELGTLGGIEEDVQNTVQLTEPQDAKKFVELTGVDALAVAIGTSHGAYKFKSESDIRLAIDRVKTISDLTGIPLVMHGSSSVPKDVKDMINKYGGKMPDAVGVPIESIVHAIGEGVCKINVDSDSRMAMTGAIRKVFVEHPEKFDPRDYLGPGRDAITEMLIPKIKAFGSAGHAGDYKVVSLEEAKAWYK
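40 nM FBPA preincubated 10 min at RT with compound (up to 57.5 uM final), then substrate plus GAPDH/TPI/NAD/arsenate coupling and diaphorase/resazurin added. Fluorescence read after 20 min at RT, 525/598 nm.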
FMDV inh = foot and mouth disease virus antiviral activity; FMDV antiviral cell-based qHTS; Potency, µM (highest dose often 57.9 µM), for inactives: at the highest dose activity change, negative = inhibition, hits mostly inhibitors; actives 1.2% (n = 410,000); AID 1159524; calls by dose curve; tested in HEK293T cells; also: read-out not given here; potency is read from the fitted curve at half-maximal effect; nearly all actives have a fitted effect of over 45% in size
Vaccinia mCherry = inhibitors of vaccinia virus infection (mCherry reporter signal). Potency, µM (titrated, usually from 36.5 µM), inactives show at the top dose activity change, negative = inhibition, hits mostly inhibitors. Vaccinia virus mCherry reporter infection, fluorescence. AID 720579. actives 0.63% (n = 310,000); calls by dose curve; tested in A549 cells; also: potency is read from the fitted curve at half-maximal effect; nearly all actives have a fitted effect of over 35% in size
HCMV inh = blocks human cytomegalovirus replication. HFF cells, HCMV-luciferase reporter, 72 h; active compounds read low. activity change, negative = inhibition, % at 57.5 µM. actives 4.5% (n = 410,000); in the data active = activity change below about -60%; inconclusive = no clear call, values can overlap the other calls; inactive = above about -39%
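Two-dose cell screen: HFF monolayers treated with compounds and infected with luciferase-expressing HCMV at 1 PFU/cell, 72 h at 37C, then lysed for luciferase measurement.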
HCV inhibitor = blocks hepatitis C virus; Huh7.5.1 HCVcc-Cre infection, luciferase reporter, 44 h; Potency, µM (highest dose often 41.8 µM), for inactives: at the highest dose activity change, negative = inhibition, actives largely listed as inhibitors; actives 3.4% (n = 340,000); also: potency is read from the fitted curve at half-maximal effect
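Cells (1,000/well) were plated 4 h before compound, then infected with HCVcc-Cre virus (~0.5 moi). After 44 h further culture, infection was read as luciferase luminescence following a 15 min substrate incubation at room temperature.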
Vaccinia Venus = inhibitors of vaccinia virus (Venus reporter) | Vaccinia virus Venus reporter expression, fluorescence | Potency, µM (doses to about 36.5 µM), for the others: at the highest dose activity change, negative = inhibition, most hits filed as inhibitors | actives 0.46% (n = 330,000); calls by dose curve; tested in A549 cells; also: potency is read from the fitted curve at half-maximal effect; nearly all actives have a fitted effect of over 30% in size
* = called active by the depositor; i = inactive; ? = inconclusive; · = not tested or not shown; ! = not active in a repeat; [ ] = dose if it differs, or a comment. An excerpt weighted towards active compounds, which were near 7.5% of everything screened. Unless noted, calls follow the shape of the dose curve; as a rule, active = well fitted curve in the direction sought with a large enough effect; inconclusive = small, poorly fitted or top-dose-only effect, or another doubt; inactive = no such curve, though single readings can be large; an effect the other way counts as inactive or inconclusive. % is scaled to controls: 0 for no effect and ±100 for the full control effect.

SMILES | FBPA Giardia inh | FMDV inh | Vaccinia mCherry | HCMV inh | HCV inhibitor | Vaccinia Venus
COc1ccc(-c2sc(Nc3cccc4ccccc34)n[n+]2C)c(C)c1C | · | 3% | i | 6 | 13% | 3%
CN(C(=O)COC(=O)Cn1cnc2ccccc21)C1CCCCC1 | · | -25% | i | -94* | 7% | -12%
CCS(=O)(=O)Nc1cc(C(=O)N2CCCN(C=O)CC2)c2c(c1)nc(-c1ccccc1)n2C | · | 0% | i | · | · | -15%
Cc1ccc(S(=O)(=O)C2(C(=O)Nc3nccs3)CC2)cc1 | -5% | -22% | -21% | -79* | -5% | -16%
Cc1ccc(NC(=O)C2CC(O)CN2C(=O)OCc2ccccc2)c(C)c1 (stereo not drawn) | 3% | -4% | -3% | -63* | 17% | -10%
COc1ccc(NC(=O)C(=O)NCCCn2ccnc2)cc1 | 1% | 4% | -13% | -60* | 9% | -6%
CC1=CC(=NOC(=O)c2cccc([N+](=O)[O-])c2)C=C(C)C1=O | ? | -4% | i | -10 | ? | 21%
Cc1ccc(C(=O)N2CCN(Cc3ccc4c(c3)OCO4)CC2)c(Cl)c1 | -6% | ? | -6% | -31 | 11µM* | -9%
O=C(Cn1ccc2cc(S(=O)(=O)N3CCCC3)ccc21)NCCc1ccccc1 | 19% | 19% | -14% | -4 | ? | -15%
COc1ccc(OC)c(C2=NO[C@@](CC(=O)O)(C(=O)Nc3ccc4c(c3)OCCO4)C2)c1 | -9% | -11% | -14% | -100* | -6% | -16%
CCOC(=O)C1=C(Nc2ccc(Br)cc2)C(=O)N(CC)C1 | · | · | · | -12 | · | ·
Cn1c(SCc2cccnc2)nc2c(c1=O)SCC2 | -6% | -28% | i | -25 | ? | -9%
CC1(C)C(c2ccccc2)=NC(c2ccc(Br)cc2)N1O (stereo not drawn) | 6% | 4µM* | -13% | -19 | 14% | -13%
COc1cc(/C=N\Nc2nc3ccccc3[nH]2)cc(OC)c1OC | -18% | -18% | -5% | 50 | ? | -27%
CC1c2ccccc2-c2ccccc2N1C (stereo not drawn) | · | 8% | -3% | -26 | 13µM* | 3%
CCC(SC1=Nc2ccccc2C2=NC(CC(C)C)C(=O)N12)C(=O)Nc1ccc2c(c1)OCO2 (stereo not drawn) | ? | 33% | -28% | 20 | 8.9µM*! | -25%
Cc1cc([N+](=O)[O-])ccc1-c1ccc(C2Nc3ccccc3C(=O)N2O)o1 (stereo not drawn) | 11% | -28% | · | -99* | 11µM* | ·
COc1ccc(Nc2nc(-c3sc(C)nc3C)cs2)c(OC)c1 | 3% | -16% | · | -15 | ? | ·
Nc1c(N2CCN(c3ccccc3)CC2)c2ccccc2oc1=O | -2% | -26% | · | -100* | 2% | ·
COc1ccc(C(=O)c2[nH]c(N)c(C(=O)NCCc3c[nH]c4ccccc34)c2-c2ccc(OC)c(OC)c2)cc1 | · | -27% | -21% | 90 | · | -3%
O=C(Nc1ccc(F)cc1)Nc1nnc(SCC(=O)N2CCCCC2)s1 | · | -17% | -3%[7.34 µM] | -75* | · | -5%[7.34 µM]
CCOc1ccc(CCNC(=O)c2nc(-c3cccc(F)c3)n3c2CCCCC3)cc1OCC | · | -17% | i | 1 | · | ?
CCOC(=O)c1cc(-c2ccccc2)n(-c2cccc(C(=O)Nc3cccc(C(C)=O)c3)c2)c1C | · | -10% | -12% | 0 | · | ?
COCC(C)n1c(C)cc(C(=O)COc2ccc(N(C)S(=O)(=O)c3ccc(NC(C)=O)cc3)cc2)c1C (stereo not drawn) | · | -28% | -29% | -31 | ? | -28%
O=c1c2ccccc2nc(/C=C/c2cccc([N+](=O)[O-])c2)n1CCCO | · | -17% | -13%[1.46 µM] | ? | -12% | ?
SMILES | FBPA Giardia inh | FMDV inh | Vaccinia mCherry | HCMV inh | HCV inhibitor | Vaccinia Venus
COC(=O)c1sccc1S(=O)(=O)N(CC(=O)NCc1ccc(C)cc1)c1ccc(C)c(C)c1 | · | 3% | -6% | 4 | · | -6%
Cc1ccc(S(=O)(=O)N(CC(=O)NCc2ccco2)C2CCCCC2)cc1 | -7% | · | -3% | 64 | 3.5µM* | -7%
COc1ccc(-n2c(/C=C/c3c(C)[nH]c4ccccc34)nc3ccccc3c2=O)cc1 | · | -18% | -22% | 4 | · | -25%
COc1ccc(CNC(=O)c2ccc3c(c2)nc2n3CCCCC2)cc1 | · | 34% | -8% | 61 | · | -2%
O=C(NC[C@@H]1CCCN2CCCC[C@H]12)c1cnn(-c2nccc(-c3ccco3)n2)c1C1CC1 | · | -9% | -7% | · | · | 8%
CC(=O)Nc1nc2c(s1)CCc1ccccc1-2 | -9% | 23% | · | 0 | ? | ·
CCOC(=O)c1nc(C)nc(Sc2n[nH]c(-c3ccc(C(C)(C)C)cc3)n2)c1C | -7% | 1% | · | 48 | -28% | ·
COc1ccc(OC)c(NC(=O)Cn2c(=O)cc(-c3ccccc3)c3c(C)nn(C)c32)c1 | · | ? | ? | -12 | · | -24%
CCOc1ccccc1N(CC(=O)Nc1ccccc1Br)S(=O)(=O)c1ccccc1 | · | -20% | -9% | -63* | · | -21%
CCOC(=O)C1=C(C)NC2=C(C(=O)CCC2)C1c1cn(Cc2ccc(Cl)cc2Cl)nc1-c1ccccc1 (stereo not drawn) | -6% | -1% | ? | -90* | ? | ?
COc1ccccc1NCCC(=O)O | 0% | -11% | -4% | 0 | -2% | -6%
O=C(CSc1nc2ccc(Nc3nc(N4CCOCC4)nc(N4CCOCC4)n3)cc2s1)Nc1ccccc1F | · | -18% | · | -97* | ? | ·
O=C1CSc2ccc(S(=O)(=O)N3CCN(c4ccccc4)CC3)cc2N1 | · | -23% | · | -22 | 0% | ·
Cc1ccc(Nc2nc(-c3ccc(S(=O)(=O)N4CCCC4)cc3)cs2)cc1C | -13% | ? | · | · | 4µM* | ·
C=CC(C)(C)c1c(O)c(CC=C(C)C)c(O)c2c(=O)c3ccc(O)c(O)c3oc12 | · | ? | 8.9µM* | · | 11µM* | ?
O=C(CNC(=O)c1ccccc1)N/N=C/c1ccc([N+](=O)[O-])s1 | 2% | 5% | 10µM* | ? | ? | 10µM*
O=C1N(Cc2ccccc2)c2ccccc2C1(O)c1c[nH]c2ccccc12 (stereo not drawn) | · | -20% | -12% | 15 | · | -7%
Cc1onc(C(=O)N2CCN(C(c3ccccc3)c3ccccc3)CC2)c1[N+](=O)[O-] | 2% | ? | 15% | -103* | ? | -4%
COc1cc(/C=C/c2ccc3cccc(O)c3n2)cc(Cl)c1OC | -11% | -10% | ? | -37 | ? | 12%
